Source: PubChem BioAssay (NCATS)
Active and inactive are the calls of the source. How the calls were made is not given here.

System: HIV-1 nucleocapsid protein NCp7 (binding to TG oligonucleotide)
Assay: HIV Nucleocapsid (AID 346);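 further: potency is for inhibitors that block NC binding and lower polarization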
Settings: HIV-1 NC / fluorescein-TGTGTGTG probe, fluorescence polarization
In short: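 Fluorescence polarization binding of 100 nM HIV-1 NC to 10 nM fluorescein-labelled TG4xF oligonucleotide. Buffer was Hepes pH 7.5 with 250mM NaCl, 1uM ZnCl2, TCEP and 2-mercaptoethanol. Compounds were incubated 1 hr at room temperature before the read.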
Potency means the concentration at half of the fitted maximal effect.

Question: For `CC(=O)N1CCC2(CC1)CCN(C(=O)Nc1cccc(C#N)c1)CC2`, which Potency is on record?
Answer: Its Potency is > 20 µM (inactive).

Question: How did the Potency turn out when `Cc1noc(C)c1C(=O)N1CCC2(CC1)CCN(c1ncccn1)CC2` was run?
Answer: The Potency was > 20 µM (inactive).

Question: For `COc1ncc2nc(-c3ccc(Cl)cc3)c(=O)n(C)c2n1`, which Potency is on record?
Answer: Its Potency is > 20 µM (inactive).

Question: Which Potency does the source give for `CN1CCN(c2ncc3ncc(=O)n(CCc4ccccc4)c3n2)CC1` here?
Answer: The Potency was > 20 µM (inactive).

Question: `COc1ccc(-c2nc3cnc(N4CCOCC4)nc3n(C[C@H]3CCCO3)c2=O)cc1` was tested. Which Potency did it give?
Answer: Its Potency is > 20 µM (inactive).

Question: With `CNc1nc(-c2cccnc2)nc2ccccc12` as the molecule, how does the Potency read?
Answer: Its Potency is > 20 µM (inactive).

Question: For `COc1ccc(CNc2ncnc3ccc(-c4cccnc4)cc23)c(OC)c1`, which Potency is on record?
Answer: The Potency was > 20 µM (inactive).

Question: How did the Potency turn out when `O=c1c(-c2ccccc2)nc2cncnc2n1-c1ccccc1` was run?
Answer: The Potency was > 20 µM (inactive).

Question: `COCCn1c(=O)c(-c2ccc(Cl)cc2)nc2cnc(Oc3cccc(Cl)c3)nc21` was tested. Which Potency did it give?
Answer: The Potency was > 20 µM (inactive).

Question: For `COc1cccc(Cn2c(=O)cnc3cnc(OC)nc32)c1`, which Potency is on record?
Answer: Its Potency is > 20 µM (inactive).

Question: `COc1ccc(C(=O)N2CCC[C@@]3(CCN(c4ccccc4)C3)C2)cc1` was tested. Which Potency did it give?
Answer: The Potency was > 20 µM (inactive).

Question: With `O=C(c1csnn1)N1CCC2(CCCN(c3ccccc3)C2)CC1` as the molecule, how does the Potency read?
Answer: The Potency was > 20 µM (inactive).

Question: With `COc1cccc(-c2cc(NCCc3c[nH]c4ccc(OC)cc34)ncn2)c1` as the molecule, how does the Potency read?
Answer: Its Potency is > 20 µM (inactive).

Question: Which Potency does the source give for `O=C(Nc1ccccc1)N1CC2(CCN(C(=O)c3cc(C(F)(F)F)cc(C(F)(F)F)c3)CC2)C1` here?
Answer: Its Potency is > 20 µM (inactive).

Question: `Cn1c(=O)c(-c2cccs2)nc2cnc(OCc3ccccc3)nc21` was tested. Which Potency did it give?
Answer: The Potency was > 20 µM (inactive).

Question: `CN(Cc1ccco1)c1ncnc2ccc(-c3ccc4c(c3)OCO4)cc12` was tested. Which Potency did it give?
Answer: The Potency was > 20 µM (inactive).

Question: How did the Potency turn out when `COC(=O)N1CCC[C@@]2(CCN(C(=O)Nc3ccc(OC)cc3)C2)C1` was run?
Answer: Its Potency is > 20 µM (inactive).

Question: For `O=C(c1ccncc1)N1CCC2(CC1)CCN(c1cccc(-c3ccccc3)c1)CC2`, which Potency is on record?
Answer: Its Potency is > 20 µM (inactive).

Question: Which Potency does the source give for `COCCn1c(=O)c(-c2ccc(OC)cc2)nc2cnc(Oc3cccc(Cl)c3)nc21` here?
Answer: The Potency was > 20 µM (inactive).

Question: For `O=S(=O)(c1ccccc1)N1CCC[C@@]2(CCN(Cc3ccccc3)C2)C1`, which Potency is on record?
Answer: The Potency was > 20 µM (inactive).

Question: How did the Potency turn out when `CN(C)c1ccc(-c2cc(-n3ccnc3)ncn2)cc1` was run?
Answer: Its Potency is > 20 µM (inactive).

Question: With `CN1CCN(c2ncc3nc(-c4ccc(Cl)cc4)c(=O)n(Cc4cccs4)c3n2)CC1` as the molecule, how does the Potency read?
Answer: The Potency was > 20 µM (inactive).

Question: `FC(F)(F)c1ccccc1-c1nc(Nc2ccncc2)c2ccccc2n1` was tested. Which Potency did it give?
Answer: Its Potency is > 20 µM (inactive).

Question: For `O=C(c1ccco1)N1CCC2(CC1)CCN(c1ncccn1)CC2`, which Potency is on record?
Answer: The Potency was > 20 µM (inactive).

Question: For `CN(C)c1ncc2ncc(=O)n(CCC#N)c2n1`, which Potency is on record?
Answer: The Potency was > 20 µM (inactive).

Question: `FC(F)(F)c1ccccc1-c1cncnc1NCc1cccs1` was tested. Which Potency did it give?
Answer: Its Potency is > 20 µM (inactive).

Question: `CCNc1ncc2nc(-c3ccc(F)cc3)c(=O)n(Cc3ccc(F)cc3)c2n1` was tested. Which Potency did it give?
Answer: The Potency was > 20 µM (inactive).

Question: How did the Potency turn out when `COc1ccc(NC(=O)N2CCC3(CC2)CCN(S(=O)(=O)c2ccccc2)CC3)cc1` was run?
Answer: Its Potency is > 20 µM (inactive).

Question: With `c1ccc2c(NCCN3CCOCC3)nc(-c3ccoc3)nc2c1` as the molecule, how does the Potency read?
Answer: Its Potency is > 20 µM (inactive).

Question: `COc1ccccc1CN1CCCC2(CCN(C(=O)c3ccco3)CC2)C1` was tested. Which Potency did it give?
Answer: The Potency was > 20 µM (inactive).

Question: How did the Potency turn out when `O=c1cnc2cnc(Oc3ccccc3)nc2n1C1CC1` was run?
Answer: Its Potency is > 20 µM (inactive).

Question: `N#CCCn1c(=O)c(-c2cccs2)nc2cnc(N3CCNCC3)nc21` was tested. Which Potency did it give?
Answer: The Potency was 16.4 µM (inactive).

Question: How did the Potency turn out when `N#CCCn1c(=O)c(-c2ccc(Cl)cc2)nc2cnc(Oc3cccc(Cl)c3)nc21` was run?
Answer: Its Potency is > 4 µM (inactive).

Question: How did the Potency turn out when `CC(=O)N1CCC2(CCCN(Cc3ccc(C#N)cc3)C2)CC1` was run?
Answer: The Potency was > 20 µM (inactive).

Question: `O=C(c1ccco1)N1CCC2(CCN(Cc3ccccc3)CC2)CC1` was tested. Which Potency did it give?
Answer: Its Potency is > 20 µM (inactive).

Question: For `O=c1c(-c2ccc(F)cc2)nc2cnc(N3CCOCC3)nc2n1Cc1ccc(F)cc1`, which Potency is on record?
Answer: The Potency was > 20 µM (inactive).

Question: `COc1ccccc1CNc1ccnc(-c2c(C)noc2C)n1` was tested. Which Potency did it give?
Answer: Its Potency is > 20 µM (inactive).

Question: For `O=C(c1ccco1)N1CCC2(CCCN(C(c3ccccc3)c3ccccc3)C2)CC1`, which Potency is on record?
Answer: The Potency was > 20 µM (inactive).

Question: For `COCCn1c(=O)c(-c2ccccc2)nc2cnc(N(C)C)nc21`, which Potency is on record?
Answer: Its Potency is > 20 µM (inactive).

Question: How did the Potency turn out when `O=C(c1cccc(F)c1)N1CCC2(CC1)CCN(c1cccc(-c3ccccc3)c1)CC2` was run?
Answer: Its Potency is > 20 µM (inactive).
